The supplement of paper PMC10338343
± gives the standard deviation.

Tested on: MILI (PIWIL2) piRISC loaded with L1MC piRNA (26 nt)
Experiment: pre-steady-state target cleavage rate (min^-1); guide: L1MC piRNA 5'p-UAACUAAAUACUAUGCAAGCUGUAGG; MIWI and MILI are mouse PIWI proteins and EfPiwi is from a freshwater sponge; tags in brackets are library labels; higher = faster piRNA-guided slicing of the target
Settings: auxiliary factor: 500 nM mouse GTSF1
Outline: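 Cleave-'n-Seq: a transcribed, DNA-blocked target RNA library (0.1 nM) was mixed with 1 nM active affinity-purified piRISC carrying one synthetic guide, with or without 500 nM GTSF1 partner protein, in HEPES–potassium acetate buffer at 33 °C for 0–8 or 0–960 min. Uncleaved targets were sequenced and normalised to depth and to weakly complementary targets. Three trials were pooled, and k3 was capped at 0.0001 min^-1. The pre-steady-state cleavage rate came from a burst-and-steady-state fit.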

Sequence	pre-steady-state target cleavage rate
UCCUGGAUGACCAUGCAUAGUAUUUAGUUA	0.0729 ± 0.022
UCCUGGAUGUCGAUGCAUAGUAUUUAGUA	0.0708 ± 0.011
UCCUGGAUGUCGUUGCAUAGUAUUUAGUUUA	0.178 ± 0.018
UCCUGCUACAGCUUGCAUUCUAUUUAGUUA	0.0454 ± 0.0087
UCCUGGAUGUCGUUACAUAGUAUUUAGUUA	0.105 ± 0.011
UCCUGGAUGUGCAAGCAUAGUAUUUAGUUA	0.055 ± 0.012
UCCUGGUACAGCUUGCAUAGUAUUUCAGUUA	0.21 ± 0.078
UCCUCCUACAGCUUGCAUAGUAUUUCAGUUA	0.463 ± 0.073
UCCUGGAACAGCUAGGAUAGUAUUUAGUUA	0.26 ± 0.016
UCCUGGUACAGCUUGCAUAUGUAUUUAGUUA	0.00566 ± 0.0049
UCCUGGUACAGACUUGCAUAGUAUUUAGUUA	0.228 ± 0.042
UCCUGGAUGUCGUUGCUUAGUAUUUAGUUA	0.0857 ± 0.011
UCCUGGAUGUCCUUGCAUAGUACUUUAGUUA	0.0282 ± 0.011
UCCUGCUACAGUCUUGCAUAGUAUUUAGUUA	0.222 ± 0.021
UCCUGGAUGUCGAAGCAUAGUAUAUUAGUUA	0.0302 ± 0.0085
UCCUGGAUGUCGAUCGCAUAGUAUUUAGUUA	0.0384 ± 0.0094
UCCUGGAACAGCUUGAUAGUAUUUAGUUA	0.11 ± 0.013
UCCUGGAUGUCGAUGCAUAGUAUUUGGUUA	0.0838 ± 0.016
UCCUGGAUGUCGAUGCAUAGUAUGUUAGUUA	0.0347 ± 0.0076
UCCUCCUACAGCGUGCAUAGUAUUUAGUUA	0.309 ± 0.021

Sequence	pre-steady-state target cleavage rate
UCCUUCUACAGCUUGCAUAGUAUUUAGUUA	0.3 ± 0.015
UCCUCCUACAGCUUCGUUAGUAUUUAGUUA	0.221 ± 0.013
UCCUGGAUGUCGAUGCAUAGUAUUUGAGUUA	0.125 ± 0.027
UCCUGGAUCAGCUUGCUAUGUAUUUAGUUA	0.0176 ± 0.0068
UCCUGGAUGUGGUUGCAUUGUAUUUAGUUA	0.0353 ± 0.0089
UCCUGGAUGUCCUUGCAUUGUAUUAAGUUA	0.0479 ± 0.012
UCCUGGUACAGCUACCAUAGUAUUUAGUAA	0.28 ± 0.04
UCCUGGAUCAGCUUGCAUAGUAUAUUGUUA	0.118 ± 0.014
UCCUGGAUGUCGUUGCUUAGUAUUUAGUAA	0.0495 ± 0.02
UCCUGGAACACGAUGCAUAGUAUUUAGUAA	0.0953 ± 0.013
UCCUGGAUGUCGAAGCAUAGUAUUUAGUUUA	0.0244 ± 0.0042
UCCUGGAUGUCGUUGCAUAGUAUUUAGUUU [g2:g18:cont:t1U]	0.128 ± 0.016
UCCUGGAUGUGCUUGCAUAGUAUUUUAGUUA	0.101 ± 0.018
UCCUGGAUGUGCAUGCAUAGUAUUAAGUUA	0.122 ± 0.017
UCCUGGAUGUCGAAGUAUAGUAUUUAGUUA	0.0142 ± 0.004
UCCUGGUACAGCUUGCAUUGAAUUUAGUUA	0.047 ± 0.015
UCCUGCUACAGCAUGCAUAGUAUUUAGUAA	0.277 ± 0.03
UCCUGGUACAGCUUGCAUAGUAUUAGUUA	0.327 ± 0.053
UCCUGGAUGUCGUUGUAUAGUAUUUAGUUA	0.151 ± 0.017
UCCUGGAACACCUUGGAUAGUAUUUAGUUA	0.153 ± 0.021

Same assay, conditions: auxiliary factor: none (no GTSF1)

Sequence	pre-steady-state target cleavage rate
UCCUGGAUGACCAUGCAUAGUAUUUAGUUA	0.00375 ± 0.0034
UCCUGGAUGUCGAUGCAUAGUAUUUAGUA	0.00401 ± 0.0022
UCCUGGAUGUCGUUGCAUAGUAUUUAGUUUA	0.0103 ± 0.0039
UCCUGCUACAGCUUGCAUUCUAUUUAGUUA	0.00339 ± 0.0024
UCCUGGAUGUCGUUACAUAGUAUUUAGUUA	0.00442 ± 0.0022
UCCUGGAUGUGCAAGCAUAGUAUUUAGUUA	0.00481 ± 0.0026
UCCUGGUACAGCUUGCAUAGUAUUUCAGUUA	0.00397 ± 0.0039
UCCUCCUACAGCUUGCAUAGUAUUUCAGUUA	0.0049 ± 0.0029
UCCUGGAACAGCUAGGAUAGUAUUUAGUUA	0.00746 ± 0.002
UCCUGGUACAGCUUGCAUAUGUAUUUAGUUA	0.00451 ± 0.0033
UCCUGGUACAGACUUGCAUAGUAUUUAGUUA	0.00755 ± 0.0044
UCCUGGAUGUCGUUGCUUAGUAUUUAGUUA	0.00861 ± 0.002
UCCUGGAUGUCCUUGCAUAGUACUUUAGUUA	0.00534 ± 0.0022
UCCUGCUACAGUCUUGCAUAGUAUUUAGUUA	0.00875 ± 0.0023
UCCUGGAUGUCGAAGCAUAGUAUAUUAGUUA	0.00411 ± 0.0026
UCCUGGAUGUCGAUCGCAUAGUAUUUAGUUA	0.00367 ± 0.0026
UCCUGGAACAGCUUGAUAGUAUUUAGUUA	0.00612 ± 0.0022
UCCUGGAUGUCGAUGCAUAGUAUUUGGUUA	0.00614 ± 0.0029
UCCUGGAUGUCGAUGCAUAGUAUGUUAGUUA	0.00559 ± 0.0031
UCCUCCUACAGCGUGCAUAGUAUUUAGUUA	0.00999 ± 0.003

Sequence	pre-steady-state target cleavage rate
UCCUUCUACAGCUUGCAUAGUAUUUAGUUA	0.0105 ± 0.0029
UCCUCCUACAGCUUCGUUAGUAUUUAGUUA	0.00396 ± 0.0017
UCCUGGAUGUCGAUGCAUAGUAUUUGAGUUA	0.00324 ± 0.0024
UCCUGGAUCAGCUUGCUAUGUAUUUAGUUA	0.00553 ± 0.0022
UCCUGGAUGUGGUUGCAUUGUAUUUAGUUA	0.00721 ± 0.0036
UCCUGGAUGUCCUUGCAUUGUAUUAAGUUA	0.00424 ± 0.0019
UCCUGGUACAGCUACCAUAGUAUUUAGUAA	0.00528 ± 0.0023
UCCUGGAUCAGCUUGCAUAGUAUAUUGUUA	0.00518 ± 0.0025
UCCUGGAUGUCGUUGCUUAGUAUUUAGUAA	0.00388 ± 0.0022
UCCUGGAACACGAUGCAUAGUAUUUAGUAA	0.00313 ± 0.0029
UCCUGGAUGUCGAAGCAUAGUAUUUAGUUUA	0.00589 ± 0.0023
UCCUGGAUGUCGUUGCAUAGUAUUUAGUUU [g2:g18:cont:t1U]	0.0134 ± 0.0037
UCCUGGAUGUGCUUGCAUAGUAUUUUAGUUA	0.0102 ± 0.0031
UCCUGGAUGUGCAUGCAUAGUAUUAAGUUA	0.00463 ± 0.0027
UCCUGGAUGUCGAAGUAUAGUAUUUAGUUA	0.00325 ± 0.002
UCCUGGUACAGCUUGCAUUGAAUUUAGUUA	0.00399 ± 0.0037
UCCUGCUACAGCAUGCAUAGUAUUUAGUAA	0.00478 ± 0.0028
UCCUGGUACAGCUUGCAUAGUAUUAGUUA	0.00515 ± 0.003
UCCUGGAUGUCGUUGUAUAGUAUUUAGUUA	0.0105 ± 0.0023
UCCUGGAACACCUUGGAUAGUAUUUAGUUA	0.00568 ± 0.0025
